Here are results for 62 compounds from PubChem BioAssay AID1986 (Sanford-Burnham Center for Chemical Genomics, 2009).

This assay can be described thus: cell-free HIV fusion peptide-binding blockers – biochemical, uHTS, fluorescence dequenching, primary screen (AID 1986). Particulars: 30 min, stronger effect = higher value.
[1] abbreviates: measured here: repeat confirmation average inhibition, at 18.6 µM.

Among all 290,000 compounds or so, about 890 (0.31%) were called active. This is one part of a sample in which actives are shown more often than they occur. Cut-off read from the data, not from the text of the source: active = inhibition mostly above about 52% (no sharp cut-off); inactive = mostly below about 76%.

As usually defined, the inhibition is the relative decrease from the control value, in per cent. For the compound `O=C(O)C(Cc1ccccc1)N1C(=O)/C(=C/c2cccs2)SC1=S` (stereo not given), the inhibition (at 20 µM) is 17.7% (inactive).

For the compound `COc1ccc(N=C2NC(=O)CS2)c([N+](=O)[O-])c1`, where the note is “at 20 µM”, the inhibition is -1.1% (inactive).

For `CSc1ccccc1C(=O)NCC(c1ccco1)N(C)C` (stereo not given), the inhibition (at 20 µM) was -2.2% (inactive).

Consider `N#C/C(=C\c1ccc(-c2ccc(F)cc2)o1)C(=O)Nc1nc(-c2cccs2)cs1`, for which the inhibition (at 20 µM) was 14.4% (inactive).

Consider `O=C(CN1C(=O)C2CC=CCC2C1=O)NCc1cccs1` (stereo not given), for which, under “at 20 µM”, the inhibition is -0.4% (inactive).

Consider `Cc1ccc(N=C2NC(=O)/C(=C\c3ccco3)S2)cc1`, for which, under “at 20 µM”, the inhibition was 57.5% (active).

For the compound `O=C(Nc1ccccc1C(=O)O)c1cccc(C(=O)Nc2ccccc2C(=O)O)c1`, the inhibition (at 20 µM) was 34.2% (inactive).

Consider `CC(/C=C1\SC(=S)N(CCCC(=O)Nc2ccc(C(=O)O)c(O)c2)C1=O)=C\c1ccccc1`, for which the inhibition (at 20 µM) is 56.9% (active).

As for `O=C(/C=C/c1ccco1)Nc1cccc(NC(=O)/C=C/c2ccco2)n1`, the inhibition (at 20 µM) is 93.3% (inactive) and the inhibition under setting [1] was found to be 1.5%.

For `COc1ccc(C=C(c2nc3ccccc3s2)c2nc3ccccc3s2)cc1O`, under “at 20 µM”, the inhibition is 57.6% (active).

For the compound `COC(=O)c1c(/N=C/NOCc2ccc(Cl)cc2)sc2c1CCN(c1ncc(C(F)(F)F)cc1Cl)C2`, where the note is “at 20 µM”, the inhibition was -1.7% (inactive).

Regarding `N#Cc1c(NC(=O)CSc2nc(N)cc(=O)[nH]2)sc2c1CCCC2`, the inhibition (at 20 µM) was 0.4% (inactive).

Consider `COc1cc(/C=C2/C(=N)N3C(SC)=NSC3=NC2=O)ccc1OC(=O)c1ccco1`, for which the inhibition by setting is: (at 20 µM) 59.5% (inactive); under setting [1], 17.2%.

Regarding `COc1cc(OC)c(OC)cc1CNCCNC(=O)c1ccco1`, for the setting “at 20 µM”, the inhibition was 1.1% (inactive).

As to `O=C(CN1CCN(c2ccc(F)cc2)CC1)Nc1ccc(S(=O)(=O)N2CCOCC2)cc1`, under “at 20 µM”, the inhibition is 0.3% (inactive).

For the compound `O=C1/C(=C\c2ccco2)SC(=S)N1Cc1ccccc1`, the inhibition runs as follows: (at 20 µM) 66% (inactive); under setting [1], -1.7%.

With `CN(C)/C=C1/C=C(C=O)OC1=O`, the inhibition (at 20 µM) was -0.5% (inactive).

Consider `CC1CCN(S(=O)C23CC4CC(CC(C4)C2)C3)CC1` (stereo not given), for which the inhibition (at 20 µM) was 1.3% (inactive).

As for `O=C(Nc1ccn(Cc2ccccc2F)n1)c1ccc(COc2ccc(Br)cc2)cc1`, the inhibition (at 20 µM) was -0.1% (inactive).

As for `COc1cc(/C=C2/C(=N)N3N=C(CC(=O)N4CCOCC4)SC3=NC2=O)ccc1OC(C)c1ccccc1` (stereo not given), for the setting “at 20 µM”, the inhibition was 36% (inactive).

With `COc1ccc2cc(C#N)c(N3CCOCC3)nc2c1`, the inhibition (at 20 µM) was 2.4% (inactive).

As for `CCCCCCc1cc2cc(-c3nnc(-c4ccccc4O)o3)c(=O)oc2cc1O`, the inhibition reads like this: (at 20 µM) 65.1% (inactive); under setting [1], 47.7%.

`Cc1cccc(NC(=O)CC2Nc3cccc4cccc(c34)NC2=O)c1` (stereo not given): the inhibition (at 20 µM) was -5.8% (inactive).

For `CCOc1cc(/C=N/NC(=O)CN2CCCCC2)ccc1OCc1ccc(Cl)cc1`, where the note is “at 20 µM”, the inhibition was -0.7% (inactive).

With `CC(/C=C1\SC(=S)N(NS(=O)(=O)c2ccc(C)cc2)C1=O)=C\c1ccccc1`, the inhibition (at 20 µM) is 56.5% (active).

Take `C=Cc1ccc(C(=O)NC2CCCN(Cc3ccccc3F)C2)cc1` (stereo not given): where the note is “at 20 µM”, the inhibition is 1.1% (inactive).

For `COc1ccccc1C(C)NC(=O)CCOc1cccc(C)c1` (stereo not given), the inhibition (at 20 µM) was -1.1% (inactive).

On to `O=C(O)CC/C(=C\c1ccc(Cl)c([N+](=O)[O-])c1)c1nc2ccccc2s1`, for which the inhibition (at 20 µM) was 13.2% (inactive).

In the case of `CC(=O)Nc1ccc(C(=O)OCC(=O)c2ccc(C)c([N+](=O)[O-])c2)cc1`, the inhibition (at 20 µM) is 0.2% (inactive).

In the case of `COC(=O)c1cc(N2CCNCC2)nc2ccccc12`, the inhibition (at 20 µM) is 6.8% (inactive).

Regarding `C=CCN(C(=O)CN1CCCCC1)c1nc(-c2ccccc2)cs1`, the inhibition (at 20 µM) is -1.5% (inactive).

On to `N#Cc1c(C(F)(F)F)cc(-c2ccccc2)nc1SCc1nc(N)nc(N2CCOCC2)n1`, for which, where the note is “at 20 µM”, the inhibition is 66.7% (active).

For `COc1ccc(Br)cc1/C=c1\sc2nc(-c3ccco3)nn2c1=O`, the inhibition (at 20 µM) was 56.1% (active).

For the compound `C=CCNC(=S)NNc1nc(N2CCCC2)nc(N2CCCC2)n1`, the inhibition (at 20 µM) is -0.8% (inactive).

As to `C/C(CC(=O)Nc1ccc(Cl)c(C(F)(F)F)c1)=N\NC(=O)c1cccc(O)c1`, the inhibition (at 20 µM) was 4.2% (inactive).

For `C/C(=N\NC(=O)CN(c1ccc(Oc2ccccc2)cc1)S(C)(=O)=O)C(C)(C)C`, the inhibition (at 20 µM) is -0.5% (inactive).

In the case of `O=C(O)C(Cc1ccccc1)N1C(=O)/C(=C/C=C/c2ccco2)SC1=S` (stereo not given), the inhibition (at 20 µM) was 69.2% (active).

Take `CN1CC=C2C(C#N)=C(N)C(C#N)(C#N)C(Cc3ccccc3)C2C1` (stereo not given): the inhibition (at 20 µM) was 52.9% (active).

In the case of `O=C(Nc1ccccc1C(=O)O)c1cccc(N2C(=O)c3ccccc3C2=O)c1`, the inhibition (at 20 µM) is 2.5% (inactive).

Take `COCCNC(=O)C(c1ccc(F)cc1)N(Cc1ccco1)C(=O)CCC(=O)Nc1ccccn1` (stereo not given): the inhibition (at 20 µM) is -1.2% (inactive).

With `CN(C)c1cccc(NC(=O)c2cccc3ccccc23)c1`, under “at 20 µM”, the inhibition is -1.2% (inactive).

For `Cc1ccc(OCC(=O)N/N=C\c2ccc(C)o2)c(C)c1`, the inhibition (at 20 µM) is 0.1% (inactive).

In the case of `Cc1cc(/C=C2/C(=N)N3C(=NC2=O)SN=C3S(C)(=O)=O)c(C)n1-c1ccc(F)cc1`, the inhibition was 75.8% (inactive) (at 20 µM) and 45.6% under setting [1].

`CC1=NOC(=O)/C1=C/c1ccc(N(C)C)cc1`: the inhibition (at 20 µM) is -2.2% (inactive).

Regarding `O=C(N/N=C/c1sc2ccccc2c1O)c1ccccc1`, where the note is “at 20 µM”, the inhibition is 95% (active).

As to `CC(C)OC(=O)c1cccc2c1C(=O)c1ccccc1-2`, the inhibition (at 20 µM) was -0.7% (inactive).

`O=C(N=Nc1c(O)[nH]c2ccccc12)c1ccc(CN2CCOCC2)cc1`: the inhibition (at 20 µM) was -1.7% (inactive).

With `Cc1[nH]n(-c2ncc(-c3ccccc3)s2)c(=O)c1C(c1ccc(Cl)cc1)C(C#N)C#N` (stereo not given), where the note is “at 20 µM”, the inhibition is 70.8% (active).

Regarding `O=C(CN1C(=O)/C(=C/c2ccco2)SC1=S)Nc1ccc(O)c(C(=O)O)c1`, the inhibition (at 20 µM) is 58.3% (active).

Regarding `CCOC1OC2C(CO)OC(n3cnc4c(N)ncnc43)C2O1` (stereo not given), the inhibition (at 20 µM) is 1.6% (inactive).

As for `CN(C)c1ccc(/C=C2\SC(N3CCCCC3)=NC2=O)cc1`, the inhibition is 74.1% (active) (at 20 µM) and 50.6% under setting [1].

Consider `COC(=O)c1ccc(CSc2nc3ccccc3[nH]2)o1`, for which the inhibition (at 20 µM) was 1.5% (inactive).

Consider `CN(C)c1cccc2c(C=C(C#N)C#N)ccc(N(C)C)c12`, for which the inhibition (at 20 µM) is 89.8% (active).

For `Cn1nc(C(F)(F)F)cc1-c1ccc(/C=C(\C#N)C(=O)c2ccccc2)s1`, the inhibition (at 20 µM) was 92% (active) and the inhibition under setting [1] came to 179%.

Regarding `O=C1S/C(=C\C=C\c2ccco2)C(=O)N1c1ccccc1`, the inhibition (at 20 µM) is 54.9% (inactive) and the inhibition under setting [1] is -0.6%.

Turning to `O=C(COc1ccc(Br)cc1Cl)NC(=S)Nc1ccccn1`, the inhibition (at 20 µM) was -1.1% (inactive).

As for `Oc1sc(C=Nc2ccccc2)c2ccccc12`, the inhibition (at 20 µM) was 24.4% (inactive).

`Cc1ccc(OCCNS(=O)(=O)c2cccs2)cc1`: for the setting “at 20 µM”, the inhibition is -0.8% (inactive).

As for `CCS(=O)(=O)c1ccc2oc(Nc3cc(Cl)ccc3OC)nc2c1`, the inhibition (at 20 µM) is -1% (inactive).

Turning to `CCOc1cc(/C=C2/C(=O)NN(c3cccc(Cl)c3)C2=O)ccc1O`, the inhibition (at 20 µM) is 31.4% (inactive).

Regarding `Cc1cc(C)n(-c2nc3ccccc3c(=O)n2OCC(=O)OCc2ccccc2)n1`, for the setting “at 20 µM”, the inhibition is -0.4% (inactive).

Take `CCCNC(=O)NC(=O)CSc1nnc(C)n1N`: the inhibition (at 20 µM) was 1.6% (inactive).
